# Experimental data published in PubChem BioAssay AID1117319 (Southern Research Institute, 2015).
# Screen size: about 260,000 compounds; about 1,500 (0.58%) were called active. Roughly 5% stayed inconclusive and do not appear here.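 The calls were made as follows: active = inhibition above a set limit at one or more doses, reproduced on every date tested; inconclusive = results disagree between test dates, or hit never tested in dose response; inactive = the rest.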 Only a sample is shown. Results with a measured potency or affinity are listed apart.
# Target: Virion infectivity factor (Human immunodeficiency virus type 1 group M subtype B (isolate BH10)) + Virion infectivity factor (Human immunodeficiency virus type 1 group M subtype B (isolate BRU/LAI)) + Virion infectivity factor (Human immunodeficiency virus type 1 group M subtype B (isolate PCV12)) + Virion infectivity factor (Human immunodeficiency virus type 1 group M subtype B (isolate HXB2)) + DNA dC->dU-editing enzyme APOBEC-3G (Homo sapiens) (UniProt P69720+P69721+P69722+P69723+Q9HC16)
# Experiment: HIV-1 Vif–A3G interaction blockers – biochemical, TR-FRET, GST-Vif 1-94, biotin-A3G peptide, dose response retest, primary screen (AID 1117319);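 also: Vif residues 1-94 fused to GST binding biotinylated APOBEC3G peptide 110-148; 0% = full assay without inhibitor and 100% = GST in place of GST-Vif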
# Conditions: TR-FRET GST-Vif / biotin-A3G peptide binding; hits give high values
row,SMILES,inhibition
1,Cc1ccn2c(/C=N/OCc3ccc(F)cc3)c(-c3ccc(Cl)cc3)nc2c1,-1.15% (inactive)
2,CCCCN(CCCC)CC1OCc2ccccc2CO1,-2.33% (inactive)
3,COc1ccc(-c2nn(-c3ccccc3)cc2CNC[C@H]2O[C@@H](n3cnc(C(N)=O)n3)[C@H](O)[C@@H]2O)cc1,12.8% (inactive)
4,CCC(C)Nc1nc(C)nc2c1oc1ccccc12 (stereo unspecified),-0.82% (inactive)
5,CC(=O)c1sc(=S)n(Cc2ccccc2)c1C,-9.02% (inactive)
6,COc1cc2c(cc1OC)C(Cc1ccc(O)cc1)NCC2 (stereo unspecified),16.4% (inactive)
7,COc1cc2c(cc1O)C(Cc1ccc(O)cc1)NCC2 (stereo unspecified),-2.34% (inactive)
8,CC(Oc1ccccc1F)c1nnc(SCC(=O)NCc2ccc3c(c2)OCO3)o1 (stereo unspecified),-7.49% (inactive)
9,COc1ccc(-n2cc(-c3ccc(Cl)cc3)[nH]c2=S)cc1,-54.3% (inactive)
10,O=C(c1ccc(Cl)cc1)C1CCCN(Cc2cccn2-c2ccccn2)C1 (stereo unspecified),-9.46% (inactive)
11,CCOc1cc(C(=S)N2CCOCC2)ccc1OC(=O)c1ccc(C)cc1,4.9% (inactive)
12,N#C/C(=C(/O)COc1ccc(Cl)cc1)c1nc2ccccc2s1,5.6% (inactive)
13,CC(C)NCC(O)c1ccc(NS(C)(=O)=O)cc1 (stereo unspecified),4.04% (inactive)
14,CCC(c1ccccc1)C(CC)c1cc(O)c(O)c(O)c1 (stereo unspecified),27.3% (inactive)
15,CNC[C@H](O)c1cccc(O)c1,-0.43% (inactive)
16,CCC(NC(C)C)C(O)c1ccc(O)c(O)c1 (stereo unspecified),-1.98% (inactive)
17,COc1ccc([C@H](C)NC[C@H](O)c2ccc(O)c(NC=O)c2)cc1,26% (inactive)
18,CC(C)NCC(O)c1cc(O)cc(O)c1 (stereo unspecified),5.35% (inactive)
19,CN1/C(=C\C(=O)COC(=O)c2ccccc2O)C(C)(C)c2ccccc21,-8.33% (inactive)
20,Cc1occc1-c1nnc(SCC(=O)Nc2ccccc2)n1C,1.99% (inactive)
21,Oc1cccc(/C=N/N2CCN(c3ccccn3)CC2)c1,3.52% (inactive)
22,CCN(CC)S(=O)(=O)c1cccc(-c2nn(-c3ccccc3)cc2/C=C(\C#N)C(=O)NCc2ccco2)c1,-3.43% (inactive)
23,CCOc1ccc(CCNC(=O)C2CCN(S(=O)(=O)N3CCC(C)CC3)CC2)cc1OCC,-6.54% (inactive)
24,CCOc1ccc(CCNC(=O)C2CC=CCC2C(=O)OC(C)C)cc1OCC (stereo unspecified),0.89% (inactive)
25,CCOC(=O)c1[nH]c2cc(OC)c(OC)cc2c1NC(=O)CN1CCN(c2ccc(OC)cc2)C(C)C1 (stereo unspecified),23% (inactive)
26,Cc1cc(C(=O)N/N=C/c2ccc(-c3cccc(Cl)c3)o2)n[nH]1,-2.03% (inactive)
